Bioassay records from PubChem.
KDM5B inh – inhibitors of human KDM5B histone demethylase. KDM5B demethylase, FDH-coupled NADH fluorescence (FDH is formaldehyde dehydrogenase). Potency, µM (series often up to 57.7 µM), most hits filed as inhibitors. 2.6% of 220,000 active. Q9UGL1; active = well fitted inhibition curve with a large enough effect; note: 0% is about no effect; nearly all actives have a fitted effect of over 70% in size
Target sequence (Q9UGL1 whole entry, looked up): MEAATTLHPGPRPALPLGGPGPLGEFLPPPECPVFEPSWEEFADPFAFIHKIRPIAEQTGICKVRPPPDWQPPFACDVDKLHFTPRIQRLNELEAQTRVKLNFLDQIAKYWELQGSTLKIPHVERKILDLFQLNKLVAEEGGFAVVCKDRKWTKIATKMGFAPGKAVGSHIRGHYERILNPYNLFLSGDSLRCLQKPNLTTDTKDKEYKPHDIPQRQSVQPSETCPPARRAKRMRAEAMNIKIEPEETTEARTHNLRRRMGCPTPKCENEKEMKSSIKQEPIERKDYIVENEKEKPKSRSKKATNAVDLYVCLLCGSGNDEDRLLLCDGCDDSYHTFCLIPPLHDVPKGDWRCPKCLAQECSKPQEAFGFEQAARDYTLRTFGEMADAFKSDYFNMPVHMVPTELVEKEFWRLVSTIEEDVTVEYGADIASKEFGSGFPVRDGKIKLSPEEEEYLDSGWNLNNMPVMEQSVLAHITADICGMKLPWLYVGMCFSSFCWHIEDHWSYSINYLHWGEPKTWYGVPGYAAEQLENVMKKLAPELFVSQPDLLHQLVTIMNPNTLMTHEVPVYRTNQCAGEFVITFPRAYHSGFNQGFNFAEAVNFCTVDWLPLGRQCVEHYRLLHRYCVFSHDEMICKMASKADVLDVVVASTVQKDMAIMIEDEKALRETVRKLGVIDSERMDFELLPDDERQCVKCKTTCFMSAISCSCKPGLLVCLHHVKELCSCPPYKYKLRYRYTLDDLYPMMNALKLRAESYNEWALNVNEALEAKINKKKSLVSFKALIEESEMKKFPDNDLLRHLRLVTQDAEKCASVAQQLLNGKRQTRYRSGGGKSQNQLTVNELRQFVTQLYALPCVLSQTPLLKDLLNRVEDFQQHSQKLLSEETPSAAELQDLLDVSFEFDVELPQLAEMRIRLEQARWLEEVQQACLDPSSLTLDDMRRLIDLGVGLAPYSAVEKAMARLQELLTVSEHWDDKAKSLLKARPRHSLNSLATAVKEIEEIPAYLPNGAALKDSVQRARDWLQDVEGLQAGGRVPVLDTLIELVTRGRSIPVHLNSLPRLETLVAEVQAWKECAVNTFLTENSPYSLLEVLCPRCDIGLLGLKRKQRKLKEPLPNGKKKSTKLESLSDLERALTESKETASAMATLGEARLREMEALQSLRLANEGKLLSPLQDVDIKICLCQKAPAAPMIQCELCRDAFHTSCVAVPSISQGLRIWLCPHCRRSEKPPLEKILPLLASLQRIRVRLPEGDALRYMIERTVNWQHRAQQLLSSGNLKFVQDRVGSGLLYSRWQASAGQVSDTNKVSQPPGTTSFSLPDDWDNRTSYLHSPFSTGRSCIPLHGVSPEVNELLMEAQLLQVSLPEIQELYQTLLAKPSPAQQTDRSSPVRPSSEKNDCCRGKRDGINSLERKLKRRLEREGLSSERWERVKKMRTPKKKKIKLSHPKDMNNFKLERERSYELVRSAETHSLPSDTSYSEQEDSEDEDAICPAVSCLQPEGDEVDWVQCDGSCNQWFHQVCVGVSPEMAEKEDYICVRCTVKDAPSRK
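Coupled FDH/NAD⁺ fluorescence readout. KDM5BΔAP 200 nM final; compound titration, 10 min RT preincubation; substrate mix 12.5 µM H3K4me3, 25 µM 2-OG, 50 µM Fe(II), 100 µM ascorbate, 0.25 mM NAD⁺, 0.25 U/mL FDH; ΔRFU over 30 min.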
* hit, by the source's call; i = inactive. The sample as a whole holds a higher share of hits than the screen did. Potency is the fitted concentration of half-maximal effect.

SMILES	KDM5B inh
O=C(Cn1c(=O)[nH]c2c(-c3ccccc3F)c[nH]c2c1=O)NCc1cccnc1	i
Cc1cc(CN2C[C@@H](CO)[C@H](NC(=O)c3ccccc3)C2)n(C)n1	i
CNC(=O)c1cccc(-c2cnc(Nc3cccnc3OC)c3c2CCO3)c1	35.5µM*
CCC(=O)N1Cc2ccccc2CC2(CCCCN2C)C1 (centres undefined)	i
CCCOc1cc(C)ccc1S(=O)(=O)Nc1cccnc1	i
COc1ccc(C(=O)N[C@@H]2CN(c3ncccn3)C[C@H]2CN(C)C)cc1F	25.1µM*
COCCCNC(=O)C1CC(=O)N(CCc2c[nH]c3ccc(F)cc23)C1 (centres undefined)	i
O=C(NCc1ccc(Cl)cc1)[C@@H]1Cc2nc[nH]c2CN1Cc1ccc(Cl)cc1	i
O=C(O)c1cc(F)ccc1Cl	i
O=C(/C=C/Nc1ccc(Cl)cc1)C(F)(F)F	i
O=c1[nH]c(Nc2ccccc2Cl)nc2nccc(-c3ccco3)c12	i
CN(C)S(=O)(=O)c1ccc(Cl)c(C(=O)Nc2cccc3cccnc23)c1	i
NC1CCC(n2cc(C(=O)NC3CCCN(c4ncccn4)C3)nn2)CC1 (centres undefined)	25.1µM*
CCc1cc(N2CCC3(CC2)CC(c2ccccc2)C(=O)N3)nc(N(C)C)n1 (centres undefined)	i
O=C1N[C@H](CC(=O)N2CCc3ccccc3C2)C(=O)Nc2ccccc21	i
CCOc1ccccc1C(=O)N[C@@H]1CN(C)C[C@H]1CN(C)C	i
COc1ccc(Cc2nc3c4cnn(-c5cccc(F)c5)c4ncn3n2)cc1	i
CN(CC1CCOC1)C(=O)c1ccc(F)c(Cl)c1 (centres undefined)	i
CCCCCn1nc(C(=O)Nc2ccc3oc(C)nc3c2)c2ccccc2c1=O	i
CC(C)C[C@@H]1N[C@H](C(=O)N2CCCC2)Cc2cn(Cc3ccccn3)c3cccc1c23	i
O=C(NCCN1CCOCC1)c1nn(-c2ccccc2)c(=O)c2ccccc12	i
CS(=O)(=O)Cc1cccc(C(=O)Nc2ccc(F)cc2F)c1	i
Cc1ccc(CCNC(=O)C2CCN(C(=O)c3cc4c(=O)[nH]c(C)cn4n3)CC2)cc1	i
O=C(COc1ncnc2ccccc12)Nc1ccc(F)c(F)c1F	i
O=C(NCc1cccs1)c1ccc2c(c1)OCCN(CCC(F)(F)F)C2	i
SMILES	KDM5B inh
COc1cccc([C@H]2CN(C(=O)c3c(-c4ccccc4)noc3C)C[C@@H]2N)c1	i
Cc1cccc(CN2CCc3nc(C(=O)NCc4ccccc4)oc3CC2)c1	i
CN1CCN(c2cc(=O)c3ccnc(-c4cccc(CO)c4)c3o2)CC1	28.2µM*
CCc1noc(-c2ccn3c(CNC(=O)c4ccc(F)cc4)nnc3c2)n1	12.6µM*
CCC(CC)NC(=O)C1CCc2nc(N3CCN(C(=O)C(C)C)CC3)sc2C1 (centres undefined)	i
CCC(C)c1ccc(C(=O)Cn2cnc3c2c(=O)n(C)c(=O)n3C)cc1 (centres undefined)	i
CNC(=O)c1cccc(I)c1	i
CCc1ccc(NC(=O)N2CCN(Cc3ccc(Cl)s3)CC2)cc1	i
Cc1noc(C)c1-c1cc2c(c(-c3cccc(CO)c3)c1)C(=O)N(C)C2=O	i
Cn1cc(-c2cccc(COc3ccc4c(cnn4CC[S+](C)(=O)[O-])c3)c2)cn1	i
COc1ccccc1OCCSc1nc2ccccc2o1	i
O=C(c1ccn[nH]1)N1CC(c2ncc3c(-c4cccc(C(F)(F)F)c4)nccn23)C1	i
CCOC(=O)CN(CC(=O)NC1(C#N)CCCC1)C1CC1	i
Cc1ccccc1CC(=O)N1CCCC(c2noc(COc3ccccc3)n2)C1 (centres undefined)	i
O=S1(=O)NCC2(CCCN(CCc3ccccc3)C2)Oc2ncccc21 (centres undefined)	i
O=C(c1ccc(F)cc1)N1Cc2[nH]cnc2C[C@H]1c1nc(-c2ccc(Cl)cc2)no1	i
COc1ccccc1C(=O)Nc1ccc([C@H]2OCC(=O)N(Cc3cccnc3)[C@@H]2CO)cc1	i
O=C1Nc2ccc(-c3ccccc3F)cc2C(=O)N2CCN(C(=O)c3ccco3)C[C@@H]12	35.5µM*
C=CCNC(=S)Nc1cc(C(F)(F)F)cc(C(F)(F)F)c1	i
CC(=O)N1CC2(CCN(CC3CC3)CC2)Cc2ccccc21	i
CCOC(=O)/C(C#N)=C\c1cc(Cl)c(OC)c(OC)c1	i
O=C(Nc1cccc(-c2nn3cnnc3s2)c1)c1ccccc1	i
Cc1ccc(CNC(=O)Cn2c(C)cc3ccccc32)cc1	i
CCC1(C)CC(CCNCc2ccccc2)(C(C)C)CCO1 (centres undefined)	i
O=C(O)c1cc(-c2ccc(F)cc2)on1	i
SMILES	KDM5B inh
c1ccc(CCc2nc3nccc(-c4cccnc4)n3n2)cc1	i
COCCN1C(=O)c2ccccc2C(C(=O)Nc2ccc(NC(C)=O)cc2)C12CCCCC2 (centres undefined)	i
CCC(C)C(=O)N1CCC2(CC1)NCCc1c2[nH]c2ccc(OC)cc12 (centres undefined)	31.6µM*
Cc1cc(C)n2nc(C)c(C(=O)N3CCCC(c4cccc(C(=O)O)c4)C3)c2n1 (centres undefined)	31.6µM*
CO[C@H]1C(=O)N(C2CCN(C(=O)c3cccc4[nH]ccc34)CC2)[C@H]1c1ccncc1	25.1µM*
COc1ccc(Nc2nc(N)c(C(=O)c3ccc(Br)cc3)s2)cc1	i
COc1cc(NC(=O)c2cc3c(=O)[nH]c(C)cn3n2)cc(OC)c1OC	i
COc1ccc(N2Cc3nc(=O)n(CC(=O)NCc4ccccc4)n3C2=O)cc1	i
O=C(NCc1ccccc1)c1nc2c(o1)CCN(Cc1ccc(F)c(Cl)c1)CC2	28.2µM*
Cc1noc(C)c1-c1cnc2[nH]cc(CC(=O)NCc3cccnc3)c2c1	35.5µM*
CCc1noc(-c2ccn3c(CNC(=O)c4ccc(C)c(C)c4)nnc3c2)n1	3.16µM*
c1coc(-c2ccnc(N[C@H]3CO[C@H]4[C@@H]3OC[C@@H]4NCC3CCCCC3)n2)c1	31.6µM*
COc1ccc(C(=O)N[C@@H]2CN(Cc3ccccn3)C[C@H]2CN(C)C)cc1F	i
CN(C)CCNC(=O)c1ccc2c(c1)C1(CCN(CC3CC3)C1)CN2Cc1ccccc1 (centres undefined)	35.5µM*
O=C(CC[C@@H]1CNC(=O)[C@@H]2C[C@H](NC(=O)Nc3ccccc3)CN12)Nc1ccccc1	i
CCCCOc1ccc(/C=C/C(=O)c2ccc3c(c2)OCCO3)cc1OC	i
COc1ccc(CC(=O)NC2CCCc3c2[nH]c2c(Cl)cccc32)cc1OC (centres undefined)	i
c1ccc(-c2noc(-c3nc(C4CC4)no3)n2)cc1	i
